Assay outcomes deposited in PubChem BioAssay by several laboratories.
A selection: hits, their analogues and other compounds. The true share with any hit is near 3.8%.
H9c2 protect – protects H9c2 cardiomyocytes from peroxide injury; H2O2 injury protection, ATPLite, 2 h; protection from H2O2 cell death, % at 20 µM; hit rate 0.63% among 360,000; AID 588492;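 active means compounds giving at least 50% protection of heart cells from peroxide-induced death in the single-dose screen, raw or plate-pattern-corrected value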;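 further: 0% = DMSO wells with peroxide and 100% = DMSO wells without peroxide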
Yeast superoxide – lowers age-related superoxide in aged yeast cells. S. cerevisiae aged cells, superoxide DHE fluorescence; hits give low values. superoxide response (% of plate mean), % at 10 µM. hit rate 0.18% among 330,000;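 active means superoxide response under a set limit, about three screen SD below normal, cut at about 65% in these data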;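 further: yeast aged for seven days with compound at 30 °C before DHE staining; 100% = average MFI of all compound-treated wells on the plate with controls excluded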
FAS TE block – FAS thioesterase (human) inhibition; P49327; recombinant FAS-TE, OMFH fluorogenic substrate, fluorescence endpoint; inhibition, % at 15 µM; hit rate 0.67% among 360,000;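 active means compounds whose normalised, plate-corrected inhibition of enzyme fluorescence in the single-dose primary screen is 50% or more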;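 further: 0% = DMSO with enzyme and 100% = substrate without enzyme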
SUMO Mot1 rescue – SUMOylation pathway inhibition by Mot1-301 growth rescue; hit rate 1% among 320,000; AID 2716; growth rescue, % at 18.8 µM; S. cerevisiae Mot1-301 growth rescue, ATP luminescence, 38.5C; percent above DMSO median, 100 means doubled;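 active means every valid replicate shows activation above 250% relative to neutral control wells; inactive means the rest, any valid replicate at or below 250%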;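 further: OY570 slx delta 5 strain wells were the positive control but not used for scaling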
MPTP block – permeability transition pore inhibition; inhibition, % at 10 µM; isolated mouse mitochondria, Ca2+ swelling absorbance, 30 min; hit rate 1.4% among 360,000;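 active means inhibition of 50% or more, scaled per plate between neutral and stimulator controls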;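 further: 0% = DMSO wells given calcium and 100% = 1 mM EGTA wells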
aDG glyco act – alpha-DG glycosylation activation. Pro5-aDG cells, alpha-DG glycosylation AlphaScreen (IIH6); 0% Pro5, 100% B10-LARGE cell signal. activation, % at 10 µM. hit rate 0.22% among 360,000. AID 624168;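 active means activation of at least 8% versus controls, or a plate z-score of at least 8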;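 further: Pro5 are CHO cells carrying HIG-tagged alpha-DG that lacks glycosylation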
Rh123 counter – Rhodamine 123 counter-screen of mitochondrial pore hits. hit rate 78% among 5,000. shares compounds with MPTP block. AID 624504. isolated mitochondria, membrane potential, Rhodamine 123 fluorescence. inhibition, % at 10 µM; in the data active means inhibition above about 22%;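 further: 0% = DMSO vehicle and 100% = positive control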
MPTP abs DR – MPTP inhibition, dose response swelling confirmation; shares compounds with MPTP block; isolated mitochondria swelling, absorbance; IC50, µM; AID 651561; hit rate 58% among 780; in the data active means IC50 below about 20 µM
MPTP cs DR – counter-screen for mitochondrial permeability transition pore inhibitors, dose response | isolated mitochondria counterscreen, fluorescence read-out | IC50, µM | hit rate 49% among 780 | shares compounds with MPTP block; in the data active means IC50 below about 80 µM
* = called active by the depositor; i = inactive; nt = no result shown.

SMILES	H9c2 protect	Yeast superoxide	FAS TE block	SUMO Mot1 rescue	MPTP block	aDG glyco act	Rh123 counter	others
Cc1cc(OC(=O)Nc2ccccc2)ccc1Cl	-2	nt	-5	nt	0	0	nt
O=C(Nc1cccc(Cl)c1)ON=C1c2ccccc2-c2ccccc21	-8	107	-20	51	86*	0	87*
O=C(N/N=C/c1ccsc1)c1cc(-c2ccncc2)nc2ccccc12	2	113	-4	12	0	0	nt
Cc1nn(C)c(C)c1CN(C)S(=O)(=O)c1ccc2ccccc2c1	-21	95	9	-19	110*	6.5*	102*
Cc1ccc(C(=O)NNC(=S)Nc2cccc(Cl)c2Cl)cc1[N+](=O)[O-]	-4	121	35	26	103*	0	85*
O=C(CCN1CCc2ccccc2C(c2ccccc2)C1)c1ccc2c(c1)OCCO2 (stereo not given)	-34	112	17	25	83*	1	-5
CCS(=O)(=O)N1CCC(C(=O)Nc2ccc3c(c2)CCC3)CC1	-3	97	-3	-28	1	0	nt
Fc1cccc(Cl)c1-c1nnc2ccc3ccccc3n12	-16	89	-7	-4	51*	1	31*
CN(/N=C/c1cc([N+](=O)[O-])ccc1O)c1ccccc1	-6	103	-7	359	57*	0	66*
Cc1ccccc1C(=O)c1cccn1CC(=O)N1CCCCC1	2	115	-3	-9	0	0	nt
CCN(CC)CCCNC(=O)c1cc(-c2ccc(Cl)c(Cl)c2)on1	7	87	2	-6	79*	3	-5
Cc1cccnc1C(NC(=O)C1CCN(CCCOc2ccc(F)cc2)CC1)c1ccccc1 (stereo not given)	8	nt	-4	nt	21	0	nt
CC1CCCC12NC(=O)NC2=O (stereo not given)	0	nt	-10	nt	1	0	nt
COc1ccccc1-n1c(=O)c(C#N)c(-c2ccc([N+](=O)[O-])cc2)c2cc(C(=O)c3cc(F)ccc3O)cnc21	7	118	0	55	-1	0	nt
COc1ccc(SC[C@H](Cc2ccccc2)N2CC[C@@H](NC(=O)OCc3ccccc3)CCC2=O)cc1	-4	109	17	9	0	0	nt
O=C(NNC(=S)Nc1cccc2ccccc12)c1cccc(Br)c1	-16	97	5	3	68*	0	87*
CCOc1c(OC(C)=O)ccc(/C=C2\N=C(SCC)SC2=O)c1[N+](=O)[O-]	-34	96	-64	-2	89*	0	72*
O=C(CCN1C(=O)/C(=C/c2cccc(Br)c2)SC1=S)NNC(=O)c1cccnc1	-18	139	5	10	4	0	nt
CCCCc1ccc(N/C(N)=N/c2nc(C)cc(C)n2)cc1	-14	95	-50	37	87*	0	89*
COc1ccc(CNC(=O)c2cccc3c(-c4ccc(F)c(F)c4)coc23)cc1OC	-19	nt	20	nt	88*	5	80*
Cc1cc(Cl)ccc1NC(=S)NCCc1ccc(Cl)cc1	-15	103	24	34	88*	0	81*
COc1ccc([N+](=O)[O-])cc1NC(=O)Nc1cccc(Cl)c1	-8	90	36	-3	107*	0	67*
CC(C)(C)OC(=O)Nc1ccccc1-n1nnnc1C(C(=O)c1ccc(F)cc1)N1CCOCC1 (stereo not given)	nt	nt	nt	nt	-2	0	nt
CCOc1ccc(CN(C)c2ccc(S(=O)(=O)N3CCN(C)CC3)cc2[N+](=O)[O-])cc1OC	-22	102	4	-16	55*	2	93*
COCC(=O)N1CCC(n2nccc2NC(=O)CCOc2ccccc2)CC1	-1	126	-6	-5	-2	0	nt
SMILES	H9c2 protect	Yeast superoxide	FAS TE block	SUMO Mot1 rescue	MPTP block	aDG glyco act	Rh123 counter	others
CN1CCN(CCNC(=O)c2ccc(CS(=O)c3ccc(Br)cc3)o2)CC1 (stereo not given)	9	nt	-6	nt	-1	0	nt
CC(Cc1cccs1)NC(=O)Nc1ccc(Cl)c(Cl)c1 (stereo not given)	-14	82	35	-22	96*	0	94*
O=C(CN1CCN(c2ncc(C(F)(F)F)cc2Cl)CC1)N1CCN(c2ncc(C(F)(F)F)cc2Cl)CC1	-15	102	18	38	4	2	nt
O=C1CCc2ccc(OCCCCN3CCN(c4cccc(Cl)c4Cl)CC3)cc2N1	-34	94	17	60	80*	0	20*
O=C(Cn1c2[n+](c3ccc(C(F)(F)F)cc31)CCCCC2)Nc1ccc(Br)cc1	0	115	-3	-12	10	0	nt
O=C(NCCN1CCN(Cc2ccccc2)CC1)Nc1cc(Cl)cc(Cl)c1	-10	81	9	29	85*	1	96*
Cc1ccc(NC(=S)Nc2cc(-c3ccccc3)[nH]n2)cc1Cl	-15	85	4	4	26	1	nt
Clc1ccc2c(N/N=C/c3cccc(Br)c3)ccnc2c1	-19	127	6	24	62*	0	94*
CCOC(=O)C1CCCN(C(=O)c2cccs2)CC1 (stereo not given)	2	nt	-6	nt	-2	0	nt
Cc1ccc(NC(=S)NNC(=O)c2cccc([N+](=O)[O-])c2)cc1Cl	-25	98	38	230	79*	0	65*
O=c1c(N=Nc2ccc(O)cc2)c(-c2ccccc2)[nH]n1-c1ccc([N+](=O)[O-])cc1	-2	97	5	-2	29	0	nt
CCCCNC(=O)CSc1nc2ccc(Nc3nc(N4CCOCC4)nc(N4CCOCC4)n3)cc2s1	22	102	0	6	3	0	nt
CN(C(=O)COC(=O)c1cc([N+](=O)[O-])ccc1N1CCCC1)C1CCS(=O)(=O)C1 (stereo not given)	4	102	3	-22	-6	0	nt
Cc1cccc(C(=O)NC(=S)NNC(=O)COc2c(C)cccc2C)c1	-8	137	0	-18	87*	0	-7	MPTP abs DR=6.7*;MPTP cs DR=39*
Cc1cccc(N(O)C(=O)Nc2cccc(Cl)c2)c1	-2	93	-161	-6	64*	0	84*
CN1CCN(c2ccc(NC(=S)NC(=O)c3cccc4c(Cl)cccc34)cc2)CC1	7	105	-1	1	91*	2	-8
